HSF-1 act – increases HSF-1 driven luciferase reporter signal; NIH3T3-HGL HSF-1 luciferase reporter, MG132, 8 h; 100% = twice DMSO control signal; activation, % at 9 µM; 300,000 tested, 1.7% active;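 active means mean replicate activation of at least 50% with a set share of replicates each reaching 50%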;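 further: 0% = median of the neutral control wells and 100% = twice that signal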
AHR act – human AHR activation; AHR-responsive luciferase reporter cells, luminescence; activation, % at 5 µM; 320,000 tested, 2.5% active; AID 2796; in the data active means activation above about 47%;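 further: 0% = vehicle wells and 100% = reference agonist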
GAA850 FXN act – frataxin GAA850 promoter activation; AID 540364; activation, % at 6 µM; HEK293 lucGAA850 FXN promoter luciferase reporter, 24 h; percent of 10 µM SAHA response; 360,000 tested, 0.56% active;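 active means activation above the average of all compounds screened plus 3 SD, cutoff fixed separately per campaign, cut at about 7.5% in these data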;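 further: 0% = DMSO wells and 100% = 10 µM SAHA wells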
DAX1 inh – NR0B1 (DAX1) inhibition; P51843; HEK293 Gal4-DAX1 luciferase reporter, luminescence; inhibition, % at 6.75 µM; 340,000 tested, 0.99% active; AID 504766;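 active means inhibition above the mean over all tested compounds plus 3 SD, cut at about 4.2% in these data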;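 further: 0% = DAX1-transfected cells with DMSO and 100% = empty-vector control cells with DMSO; inhibition shows as a rise in luminescence from relieved DAX1 repression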
Target sequence (P51843 207-470 limits assumed): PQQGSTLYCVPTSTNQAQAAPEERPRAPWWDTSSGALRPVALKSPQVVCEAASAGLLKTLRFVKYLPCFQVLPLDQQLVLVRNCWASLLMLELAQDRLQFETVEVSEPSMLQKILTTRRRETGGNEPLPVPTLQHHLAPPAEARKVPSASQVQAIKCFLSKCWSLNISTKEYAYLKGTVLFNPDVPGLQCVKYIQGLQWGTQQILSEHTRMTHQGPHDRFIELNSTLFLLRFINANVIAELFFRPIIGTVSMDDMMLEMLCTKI
HSF1 inhib – HSF1 inhibition; 300,000 tested, 0.77% active; NIH3T3-HGL HSE-luciferase, MG132-induced, luminescence 8 h; hits give low values; activity change, negative = inhibition, % at 7.5 µM (by protocol); AID 2098;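 active means more than half of replicate wells show activity change below -50%, luminescence cut by over half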;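 further: luciferase reports HSF-1 transcriptional activity via heat shock element; 0% = median of DMSO wells and -100% = zero luminescence signal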
Active calls of the source: *. This is a sample that favours compounds with a hit; in the whole collection about 5.4% have one here.

`CCc1nn(C(C)C(=O)NC2CCCCCC2)c(=O)c2cc3occc3n12` (stereo not given) gave HSF-1 act -10, AHR act 0, GAA850 FXN act -2, DAX1 inh 0 and HSF1 inhib -6.
FC(F)Oc1ccc(N=C2SCC3CCCCN23)cc1 (stereo not given) was read as HSF-1 act 39, AHR act -4, GAA850 FXN act 4, DAX1 inh 1 and HSF1 inhib 20.
CC(=O)Nc1ccc(NC(=O)COC(=O)[C@@H](NC(=O)c2ccc(F)cc2)C(C)C)cc1 was read as HSF-1 act 62*, AHR act 0, GAA850 FXN act 1, DAX1 inh -1 and HSF1 inhib 17.
Screening CCCCOc1ccc(C(=O)NCC(=O)NCC2CCCO2)cc1 (stereo not given) returned HSF-1 act 5, AHR act 7, GAA850 FXN act 0, DAX1 inh 1 and HSF1 inhib -1.
For Nc1n[nH]c(C2CC2)c1N=Nc1ccc(Cl)c(Cl)c1 the results were HSF-1 act 28, AHR act 96*, GAA850 FXN act 3 and HSF1 inhib 0.
For Cc1oc(C(=O)O)cc1COc1ccc2c3c(c(=O)oc2c1C)CCC3 the results were HSF-1 act -69, AHR act 0, GAA850 FXN act 6, DAX1 inh 0 and HSF1 inhib -60*.
`CCCCC(=O)Nc1sc(C(=O)N(CC)CC)c(C)c1C(=O)OC` gave HSF-1 act -91, AHR act 5, GAA850 FXN act -1, DAX1 inh -1 and HSF1 inhib -88*.
`CC(=O)c1c(C(C)=O)c(C)n(C(c2ccccc2)c2ccccc2)c1C` gave HSF-1 act 26, AHR act 2, GAA850 FXN act 0, DAX1 inh -2 and HSF1 inhib 25.
Screening Cc1c(/C=N/NC(=O)CNc2ccccc2)c2ccccn2c1C(=O)c1ccccc1 returned HSF-1 act 7, AHR act 53*, GAA850 FXN act -3, DAX1 inh 1 and HSF1 inhib 1.
CN(Cc1ccccc1)C(=O)c1cn(C)c2ccc(S(=O)(=O)N3CCCC3)cc2c1=O was read as HSF-1 act 7, AHR act 1, GAA850 FXN act -1, DAX1 inh 1 and HSF1 inhib -5.
Oc1ccc(Cl)cc1-c1cc(-c2ccccc2)n[nH]1 was read as HSF-1 act 20, AHR act 66*, GAA850 FXN act 1, DAX1 inh 1 and HSF1 inhib -3.
Screening COc1ccc(N(C(=O)CCl)C(C(=O)NCCc2ccccc2)c2cccs2)cc1 (stereo not given) returned HSF-1 act -94, AHR act -2, GAA850 FXN act -12, DAX1 inh -3 and HSF1 inhib -93*.
CC(=O)Oc1ccc(C(=O)Nc2ccccc2C(=O)Nc2cccc(C(=O)O)c2)cc1 was read as HSF-1 act 11, AHR act 1, GAA850 FXN act 0, DAX1 inh 5.4* and HSF1 inhib -3.
CN1CCCN(C(=O)CNC(=O)c2ccc(Cl)cc2Cl)CC1 was read as AHR act -1, GAA850 FXN act 0 and DAX1 inh 2.
`Cc1cc(O)c(N=Nc2ccc(C(=O)O)cc2)cc1C` gave GAA850 FXN act 5 and DAX1 inh 4.3*.
Screening COC(=O)C(C(=O)OC)C(CC(=O)c1ccc(Br)cc1)c1ccccc1 (stereo not given) returned GAA850 FXN act -1 and DAX1 inh 1.
`Cc1ccc(NC(=O)CN2C(=O)N/C(=C/c3ccc(N4CCOCC4)cc3)C2=O)cc1` gave HSF-1 act 49, AHR act 58*, GAA850 FXN act 6, DAX1 inh 2 and HSF1 inhib 7.
`CN(C(=O)c1ccoc1)c1ccc2ccccc2c1` gave HSF-1 act -3, GAA850 FXN act 2, DAX1 inh 1 and HSF1 inhib -7.
`COC(=O)c1ccc(NC(=O)COC(=O)C2CC(=O)N(Cc3ccccc3)C2)cc1` (stereo not given) gave HSF-1 act -8, AHR act 2, GAA850 FXN act 1, DAX1 inh 4.2* and HSF1 inhib -3.
CCc1ccc(OCCCC(=O)Nc2ccc(S(=O)(=O)Nc3cc(C)nc(C)n3)cc2)cc1 was read as HSF-1 act 1, AHR act -1, GAA850 FXN act 0, DAX1 inh 1 and HSF1 inhib 3.
C=CCN(C(=O)CNC(=O)c1ccco1)C(C(=O)NC1CCCC1)c1ccc(OC)cc1 (stereo not given) was read as HSF-1 act -5, AHR act 1, GAA850 FXN act 1, DAX1 inh -1 and HSF1 inhib 1.
`CC1CCCN(C(C(=O)Nc2ccc3c(c2)OCO3)c2ccccc2)C1` (stereo not given) gave HSF-1 act 10, AHR act 47*, GAA850 FXN act 0, DAX1 inh 0 and HSF1 inhib 6.
For COc1ccccc1OCc1cc(C(=O)N2CCCC(OCc3cccnc3)C2)no1 (stereo not given) the results were HSF-1 act 63*, AHR act 33, GAA850 FXN act 6, DAX1 inh 2 and HSF1 inhib 39.
Cc1cccc2cc(CN(CC3CCCO3)C(=S)NCc3ccco3)c(=O)[nH]c12 (stereo not given) was read as HSF-1 act 16, AHR act 12, GAA850 FXN act -4, DAX1 inh -1 and HSF1 inhib 2.
Screening Cc1ccc(C(=O)Nc2nc3c(s2)CCCC3)o1 returned HSF-1 act 60*, AHR act 19, GAA850 FXN act 1, DAX1 inh 2 and HSF1 inhib 25.
`CC(=O)Nc1nc2c(F)cccc2s1` gave HSF-1 act -5, AHR act 46, GAA850 FXN act 0, DAX1 inh 0 and HSF1 inhib 0.
CCc1cc2c(NCc3ccccc3)nc(C)nc2s1 was read as HSF-1 act 13, AHR act 4, GAA850 FXN act 0, DAX1 inh 0 and HSF1 inhib 3.
Cc1nc(C(F)(F)F)ccc1C(=O)N1CCC1(C)C(=O)NCc1cccs1 (stereo not given) was read as GAA850 FXN act 0.
For COc1cc2c(cc1OC)C(c1ccc(Br)cc1)N(C(=O)c1ccccc1C(=O)O)CC2 (stereo not given) the results were HSF-1 act -5, AHR act 2, GAA850 FXN act -3, DAX1 inh 2 and HSF1 inhib -5.
`COc1ccc(C2=C3C(=O)OCC3Cc3ncn(Cc4ccccc4)c32)cc1` (stereo not given) gave AHR act -2, GAA850 FXN act 2 and DAX1 inh 0.
Screening COc1cc(O)oc1C=Nc1ccc(Cl)cc1 returned HSF-1 act -4, AHR act -1, GAA850 FXN act -2, DAX1 inh 0 and HSF1 inhib -1.
